Results filed as inconclusive are left out. The source made the active and inactive calls. The calls were made as follows: active = hit-call score of the fitted dose curve at least 0.9, where 1 is the maximum; inconclusive = response in the unintended direction; inactive = score below 0.9.

Chain of Glyceraldehyde-3-phosphate dehydrogenase (Homo sapiens) (P04406 whole entry, looked up): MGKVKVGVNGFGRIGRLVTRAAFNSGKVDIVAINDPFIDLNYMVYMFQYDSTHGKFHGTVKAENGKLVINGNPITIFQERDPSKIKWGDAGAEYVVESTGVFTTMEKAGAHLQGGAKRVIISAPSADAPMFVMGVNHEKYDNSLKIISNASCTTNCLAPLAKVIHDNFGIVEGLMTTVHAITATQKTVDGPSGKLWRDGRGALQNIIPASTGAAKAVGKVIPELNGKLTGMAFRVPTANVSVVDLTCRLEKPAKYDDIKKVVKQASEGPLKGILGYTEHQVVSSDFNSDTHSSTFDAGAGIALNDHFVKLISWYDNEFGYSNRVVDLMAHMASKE

Read-out in the assay: Glyceraldehyde-3-phosphate dehydrogenase (Homo sapiens) (UniProt P04406)
In words: CLD_GAPDH_48hr: CellzDirect (CLD) Gene Expression Assay for Baseline Control (Glyceraldehyde 3-phosphate dehydrogenase) at 48 hours (AID 2283706).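 Also: active means higher GAPDH mRNA than DMSO vehicle.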 On the procedure: CLD_48hr is a cell-based, multiplexed-readout assay that uses hepatocyte, a human liver primary cell, with measurements taken at 48 hours after chemical dosing in a 96-well plate.CLD_GAPDH_48hr is one of 16 assay component(s) measured or calculated from the CLD_48hr assay. It is designed to make measurements of mRNA induction, a form of inducible reporter, as detected with chemiluminescence signals by Quantitative Nuclease Protection Assay (qNPA) technology.Data from the assay component CLD_GAPDH_48hr was analyzed at the endpoint, CLD_GAPDH_48hr, in the positive analysis fitting direction relative to DMSO as the negative control and baseline of activity. Using a type of inducible reporter, gain-of-signal activity can be used to understand changes in the reporter gene as they relate to the gene GAPDH. Furthermore, this assay endpoint can be referred to as a secondary readout, because this assay has produced multiple assay endpoints where this one serves a background control function. To generalize the intended target to other relatable targets, this assay endpoint is annotated to the background measurement intended target family, where subfamily is baseline control.
Human hepatocyte cultures were treated daily for two consecutive days with fresh dosing solutions containing appropriate concentrations of the 320 ToxCast chemicals (chemical identities were blinded to CellzDirect and other ToxCast collaborators), vehicle control (0.2% DMSO), and positive control inducers as summarized in Table 1. Due to the large number of treatment groups and chemicals examined, the ToxCast chemicals were divided into two groups (spanning two independent cultures of hepatocytes from separate donor preparations (Hu778: ToxCast plates 1 and 2; Hu776: ToxCast plates 3 and 4). Each preparation of human hepatocyte cultures was treated with respective vehicle control, medium only control, set of six positive controls/reference chemicals for the five hepatic receptor pathways, and a subset of eight of the ToxCast chemicals (indoxacarb, pyrithiobac-sodium, norflurazon, cyhalofop-butyl, methomyl, thiram, acetochlor, and propiconazole). These replicate data, coupled with internal replicates designed within the blinded ToxCast chemical library, provided additional data to evaluate interindividual differences between hepatocyte preparations and their potential impact on chemical profiles.Cell morphology and integrity were evaluated using phase-contrast microscopy as an indicator of hepatocyte cell health (Tyson & Green, 1987). Cultures for each treatment group (i.e., media, vehicle [0.2% DMSO], positive control inducers [multiple concentrations], and the ToxCast chemicals [multiple concentrations]) were observed and cell morphology was assessed relative to vehicle control cultures at each harvest time point (0, 6, 24, or 48 h). […] Images were evaluated at the conclusion of the study to assess changes in cell integrity and account for the effects of chemical exposure on uncharacteristic changes in concentration-dependent gene expression profiles. The results from these determinations of apparent cytotoxicity were annotated (yes/no) alongside the corresponding qNPA data for reference.At the conclusion of each treatment period, hepatocyte cultures (96-well) were washed with 1 volume of HBSS, lysed by addition of 25 ul ArrayPlate lysis buffer (HTG, Tucson, AZ), and 70 ul/well of Denaturation Oil, denatured by incubation at 95C for 10 min, and frozen at approximately -70C until analysis by nuclease protection assay (qNPA) (Roberts et al., 2007). For qNPA analysis, cell lysates were thawed at 50C for approximately 30 min, qNPA probes were added, and samples were incubated at 95C for 10 min to begin the detection process by denaturing the target RNA, dissociating the duplexes and secondary structure hybridization. At the conclusion of the hybridization period, S1 nuclease reagent was added to each sample to digest all nonprotected nucleotides at 50C for 60-90 min. […]
On to `CNC(=O)/C=C(\C)OP(=O)(OC)OC`, for which the molecule was classed as inactive. On to `N#Cc1c(Cl)c(Cl)c(Cl)c(C#N)c1Cl`, for which the molecule was classed as inactive.

`N#CN`: the outcome was inactive. Regarding `CC(C)OC(=O)Nc1cccc(Cl)c1`, the outcome was inactive. For `Oc1cc(Cl)ccc1Oc1ccc(Cl)cc1Cl`, the call was inactive.

As to `COC(=O)c1ccccc1S(=O)(=O)NC(=O)Nc1nc(C)nc(OC)n1`, the result was inactive. `O=C1c2ccccc2C(=O)N1SC(Cl)(Cl)Cl`: the result was inactive.

`CNC(=O)Oc1ccccc1OC(C)C`: the molecule was called inactive. In the case of `O=C(NC(=O)c1c(F)cccc1F)Nc1ccc(OC(F)(F)C(F)OC(F)(F)F)c(Cl)c1` (centres undefined), the molecule was classed as inactive. `CC(C)N(C(=O)COc1nnc(C(F)(F)F)s1)c1ccc(F)cc1`: the outcome was inactive.

On to `O=C(O)COc1ccc(Cl)cc1Cl`, for which the outcome was inactive. The same measure for `COC(=O)c1ccccc1CS(=O)(=O)NC(=O)Nc1nc(OC)cc(OC)n1`: “inactive”; for `CNC(=O)Oc1cccc(N=CN(C)C)c1`: “inactive”; for `[2H]C1([2H])[n+]2ccccc2-c2cccc[n+]2C1([2H])[2H]`: “inactive”. The entry for `CN1CSC(=S)N(C)C1` is “inactive”. As to `CCC(C)(C)C(=O)OC1=C(c2ccc(Cl)cc2Cl)C(=O)OC12CCCCC2`, the call was inactive.

For the molecule `CC[C@H](C)[C@H]1O[C@]2(C=C[C@@H]1C)C[C@@H]1C[C@@H](C/C=C(\C)[C@@H](O[C@H]3C[C@H](OC)[C@@H](O[C@H]4C[C@H](OC)[C@@H](O)[C@H](C)O4)[C@H](C)O3)[C@@H](C)/C=C/C=C3\CO[C@@H]4[C@H](O)C(C)=C[C@@H](C(=O)O1)[C@]34O)O2` (tested in a mixture with another compound), the call was inactive.

Regarding `CCOc1nc(NC)nc(NC(=O)NS(=O)(=O)c2ccccc2C(=O)OC)n1`, the outcome was inactive. The same measure for `O=C(O)C(F)(F)C(F)(F)C(F)(F)C(F)(F)C(F)(F)C(F)(F)C(F)(F)F`: “inactive”; for `O=[N+]([O-])/N=C1\NCCN1Cc1ccc(Cl)nc1`: “inactive”; for `CCS(=O)(=O)c1cccnc1S(=O)(=O)NC(=O)Nc1nc(OC)cc(OC)n1`: “inactive”. In the case of `Oc1ccc(Cl)cc1Cc1ccccc1`, the call was inactive. For `COC(=O)c1ccccc1S(=O)(=O)NC(=O)N(C)c1nc(C)nc(OC)n1`, the call was inactive.

Take `CC1(c2ccc(Oc3ccccc3)cc2)OC(=O)N(Nc2ccccc2)C1=O` (centres undefined): the outcome was inactive. The same measure for `Cc1cc(C)nc(NC(=O)NS(=O)(=O)c2ccccc2C(=O)OC2COC2)n1`: “inactive”; for `COP(=O)(OC)OC=C(Cl)Cl`: “inactive”; for `COc1cc(OC)nc(NC(=O)NS(=O)(=O)c2cc(NC=O)ccc2C(=O)N(C)C)n1`: “inactive”.

Regarding `O=S(=O)(O)C(F)(F)C(F)(F)C(F)(F)C(F)(F)C(F)(F)C(F)(F)C(F)(F)C(F)(F)F`, the result was inactive. With `CCCN(CCOc1c(Cl)cc(Cl)cc1Cl)C(=O)n1ccnc1`, the molecule was called inactive.

The values are drawn from PubChem BioAssay (EPA / NIEHS).
